From PubChem BioAssay
ClpP mod: qHTS Assay for Activators of ClpP. ATP-dependent Clp protease proteolytic subunit (Bacillus subtilis (strain 168)), P80244. purified B. subtilis ClpP, FRET peptide cleavage, 20 min. Potency, µM (top dose mostly 57.5 µM), for the others: top-dose activity change, negative = active. 340,000 tested, 1.9% active; active means well fitted falling curve with a large enough effect; inconclusive means small, poorly fitted or top-dose-only effect; inactive means no such curve, though single readings can be large or run the other way; further: the source files actives as falling curves though it sought activators and does not explain the sign; nearly all actives have a fitted effect of over 65% in size
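ClpP 10 microg/mL final, pH 8 Tris/KCl buffer with BSA, glycerol, Tween-20; compound pinned in; FRET-FV substrate; RT 20 min; Ex320/Em430; ΔFRET vs ADEP 5.8 microM, DMSO, no enzyme.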
TDP1 block: TDP1 (human) enzyme inhibition; Potency, µM (series often up to 130 µM), for inactives: at the top dose activity change, negative = inhibition, most hits filed as inhibitors; Q9NUW8; 350,000 tested, 0.28% active; recombinant TDP1, AlphaScreen DNA substrate cleavage; further: on the % scale 0 is the no-effect control and ±100 the full control effect; nearly all actives have a fitted effect of over 40% in size
Target sequence (Q9NUW8 whole entry, looked up): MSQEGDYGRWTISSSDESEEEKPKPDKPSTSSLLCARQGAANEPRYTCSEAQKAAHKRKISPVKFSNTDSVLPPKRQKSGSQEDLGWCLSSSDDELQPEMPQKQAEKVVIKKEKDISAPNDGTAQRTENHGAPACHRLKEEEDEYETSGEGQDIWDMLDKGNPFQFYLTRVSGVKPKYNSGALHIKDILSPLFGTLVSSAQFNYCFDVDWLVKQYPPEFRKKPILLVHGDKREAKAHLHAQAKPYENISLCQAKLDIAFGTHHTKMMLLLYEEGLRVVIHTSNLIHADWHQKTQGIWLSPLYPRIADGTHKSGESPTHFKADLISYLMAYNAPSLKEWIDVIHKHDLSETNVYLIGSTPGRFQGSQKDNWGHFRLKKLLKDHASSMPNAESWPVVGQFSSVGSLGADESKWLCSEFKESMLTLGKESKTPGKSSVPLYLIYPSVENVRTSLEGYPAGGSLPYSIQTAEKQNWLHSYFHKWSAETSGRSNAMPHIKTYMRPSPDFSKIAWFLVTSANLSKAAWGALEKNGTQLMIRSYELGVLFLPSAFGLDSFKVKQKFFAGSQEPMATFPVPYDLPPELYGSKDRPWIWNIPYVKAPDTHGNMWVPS
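Recombinant human Tdp1 (E. coli-expressed, 1 nM final) preincubated with compounds 15 min at room temperature, then 5'-biotin/3'-phosphotyrosine-FITC DNA substrate (15 nM final) added for 5 min. AlphaScreen beads (10 ug/ml final) added 10 min; cleavage lowers signal.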
DT40 TDP1 no CPT: qHTS for Inhibitors of human tyrosyl-DNA phosphodiesterase 1 (TDP1): qHTS in cells in absence of CPT | Potency, µM (doses to about 46.2 µM), for inactives: at the highest dose activity change, negative = growth inhibition, usual class: inhibitors | DT40 Tdp1-/- hTDP1 cells, no CPT, ATP luminescence, 48 h | AID 686978, 2013 | 420,000 tested, 15% active; further: on the % scale 0 is the no-effect control and ±100 the full control effect; nearly all actives have a fitted effect of over 55% in size
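Growth kinetics read by CellTiter-Glo luminescence after ≥48 hr at 37 °C. Cells: DT40 Tdp1-/- stably carrying human TDP1, 400 per well, compound exposure in the absence of CPT (DMSO vehicle).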
DT40 TDP1 CPT: growth inhibition of DT40 Tdp1-/-;hTDP1 cells with camptothecin (screen for TDP1 inhibitors); Potency, µM (top dose mostly 46.2 µM), for the others: top-dose activity change, negative = growth inhibition, most hits filed as inhibitors; chicken DT40 Tdp1-/-;hTDP1 cells + 20 nM CPT, ATP luminescence, 48 h; 420,000 tested, 12% active; further: on the % scale 0 is the no-effect control and ±100 the full control effect; nearly all actives have a fitted effect of over 55% in size
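Cell growth measured by CellTiter-Glo luminescence after a minimum 48 h, 37 C compound exposure with 20 nM CPT in Tdp1-knockout DT40 cells stably expressing hTDP1, seeded 400/well; qHTS titration format.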
Starred values were filed as active, the others as inactive; ? = inconclusive; nt = not tested or not shown; [ ] = remark or other dose. Only some compounds are listed: those with a hit (about 17% of all), similar ones and a draw of the others. Unless noted, the call rests on the fitted dose curve; in most records, active means well fitted curve in the direction sought with a large enough effect; inconclusive means small, poorly fitted or top-dose-only effect, or another doubt; inactive means no such curve, though single readings can be large; an effect the other way counts as inactive or inconclusive. Potency means the concentration at half of the fitted maximal effect.

SMILES	ClpP mod	TDP1 block	DT40 TDP1 no CPT	DT40 TDP1 CPT
Cc1ccc2c(c1)[C@@H]1CN(C)CC[C@H]1N2	nt	0.7%	nt	nt
Cc1ccc(C[n+]2c(-c3ccc(C)cc3)cc(-c3ccc(C)cc3)cc2-c2ccc(C)cc2)cc1	4.4%	8.1%	0.581µM*	0.92µM*
COc1ccccc1CC(=O)Nc1ccc2c(c1)OC1(CCCC1)O2	nt	5.9%	?	?
Cc1c(C(=O)Nc2ccc(Br)cc2F)oc2ccc(S(=O)(=O)N3CCCCC3)cc12	-9.0%	2.6%	?	?
C=C1C(C)C2C(Cc3ccccc3)NC(=O)C23C(OC(C)=O)C=CC(C)(O)CC(C)CC=CC3C1O (configuration not stated)	-1.4%	nt	0.731µM*	0.461µM*
COC(=O)C1=C(c2ccc3ccccc3c2)C[C@@H]2CC[C@H]1N2C(=O)NC1CCCCC1	1.9%	1.2%	16.4µM*	?
O=c1[nH]c2ccccc2n1C1CCN(C(c2ccccc2OC(F)(F)F)c2nnnn2Cc2ccccc2)CC1 (configuration not stated)	0.4%	nt	10.3µM*	10.3µM*
C=CCCl	nt	9.3%	nt	nt
CCCCN1CCS(=O)(=O)N(Cc2ccccc2Br)CC(C(=O)OC)C1 (configuration not stated)	1.9%	-4.2%[56.1 µM]	?	?
COc1ccc(O)c(CN2CCCC(C(=O)c3ccccc3SC)C2)c1 (configuration not stated)	-1.9%	6.0%	14.6µM*	?
CCCCC[C@@H](/C=C/C=C\C/C=C\C/C=C\CCCC(=O)O)OO	nt	7.3%	-3.2%[0.628 µM]	-23.3%[0.628 µM]
Cc1nnc2n1-c1ccc(Cl)cc1C(c1ccccc1Cl)=NC2	nt	nt	-2.9%	-3.4%
CCCCCCn1c(O)c(C=Nc2ccccc2N2CCOCC2)c(=O)[nH]c1=S	1.8%	4.1%	14.6µM*	?
Fc1cccc(-c2ccc3c(c2)CN(c2cccc(Cl)c2)Cc2cnnn2-3)c1	31.6µM*	nt	?	?
CCOC(=O)c1sc2ccccc2c1NC(=O)c1coc2ccccc2c1=O	144.3%	1.8%	?	?
Nc1ccc2nc3c(c(Cl)c2c1)CCCC3	nt	0.0%	?	-8.0%
c1ccc(CNc2c3c(nc4ccccc24)CCC3)cc1	nt	nt	14.6µM*	?
S=P(c1ccccc1)(c1ccccc1)c1c[nH]c2ccccc12	nt	0.0%	nt	nt
CC1=CC(=O)C2=C(C)C[C@@H](O)[C@@H]3[C@@H](OC(=O)[C@H]3C)[C@H]12	nt	14.4%[21 µM]	nt	nt
NP(N)(=O)NC(=O)c1ccc(F)cc1	nt	9.5%	?	?
COC(=O)C1=C(c2ccccc2)C[C@@H]2CC[C@H]1N2C(=O)NCCCOC(C)C	-1.7%	nt	-7.8%	2.0%
COc1ccc(C(=O)N/N=C\c2coc3ccc(C)cc3c2=O)cc1	34.3%	?	-20.1%	-36.5%
Cc1cccc(N2C(=O)NC(=O)/C(=C\c3cccn3-c3ccc(Cl)cc3)C2=O)c1	-4.4%	0.0%	20.6µM*	10.3µM*
Cc1cc(C)cc(C(=O)OC2CC3CCC(C2)N3C)c1 (configuration not stated)	nt	6.1%	nt	nt
CNc1ccc2oc(C[C@@H]3OC4(CC[C@@H]3C)O[C@H]([C@@H](C)C(=O)c3ccc[nH]3)[C@H](C)C[C@H]4C)nc2c1C(=O)O (some centres not stated)	nt	24.4%	4.61µM*	2.31µM*
SMILES	ClpP mod	TDP1 block	DT40 TDP1 no CPT	DT40 TDP1 CPT
C=CCO[C@@H](Cn1ccnc1)c1ccc(Cl)cc1Cl	nt	5.1%[21 µM]	nt	nt
CC[C@H](C)C(=O)O[C@@H]1[C@H](O)[C@@H]2[C@H](CN3C[C@@H](C)CC[C@@H]3[C@@]2(C)O)[C@@H]2C[C@@]34O[C@@]5(O)[C@@H](OC(=O)[C@](C)(O)CC)CC[C@@]3(C)[C@H]5[C@H](OC(C)=O)[C@@H](OC(C)=O)[C@H]4[C@]12O	nt	8.3%[56.1 µM]	nt	nt
CCn1ccnc1CN1CCCC(C(=O)c2cccc(C(F)(F)F)c2)C1 (configuration not stated)	nt	5.4%	25.9µM*	?
C[C@]12CC[C@H](O)C[C@H]1CC[C@@H]1[C@@H]2CC[C@]2(C)[C@@H](c3ccc(=O)oc3)C[C@H]3O[C@]132	nt	nt	15µM*	?
CC(C)CNc1c2c(nc3ccccc13)CCC2	-5.5%	nt	18.4µM*	?
CCc1nc(SC)ncc1C(=O)Nc1ccc(Cl)cc1C(=O)c1ccccc1	-0.1%	3.7%	?	-0.9%
CCN(c1ccccc1)S(=O)(=O)c1ccc(NC(=O)c2cc(=O)c3ccccc3o2)cc1	59.8%	-1.2%	-15.0%	-5.8%
N#Cc1ccc(C(=O)N2Cc3cnnn3-c3ccccc3C2C#N)cc1 (configuration not stated)	0.5%	nt	0.8%	7.8%
C=CCc1cc(OC)c2c(c1OC)OCO2	nt	-1.8%[56.1 µM]	26.8%	11.6%
C(CCOCC1CO1)COCC1CO1 (configuration not stated)	nt	13.8%	nt	nt
O=C1NC(=O)N(Cc2ccco2)C(=O)/C1=C/C=C/c1ccco1	1.1%	nt	9.2µM*	7.31µM*
COc1ccccc1CN1CCCC(C(=O)c2ccccc2SC)C1 (configuration not stated)	-27.8%	2.4%	20.6µM*	13µM*
CN1CCCC2(CCN(C(=O)Oc3ccccc3)CC2)C1	nt	nt	-4.6%	13.6%
CCOc1ccccc1CN(CCc1ccc2c(c1)OCO2)Cc1ccc(CC)cc1	0.3%	nt	?	?
COC(=O)C1=C(c2cc3ccccc3o2)C[C@@H]2CC[C@H]1N2C(=O)NC(C)C	-0.7%	nt	16.4µM*	23.1µM*
